Results reported in PubChem BioAssay AID1159580 (chemical genetic matrix, 2015).
In all, about 5,500 compounds went through this assay and about 2,000 (36%) were called active. Inconclusive results (about 18%) are left out. Cut-off read from the data, not from the text of the source: active = normalized growth mostly below about 0.91 (no sharp cut-off); inconclusive = no clear call, values can overlap the other calls; inactive = mostly above about 0.92. This is one part of the list.

Assay: chemical genetic growth profiling, strain panel (AID 1159580);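 note: tested at 20 µM; growth read once vehicle control cultures reached saturation at 30 °C; 1 = growth at the plate median or of vehicle wells; lower values mean less growth of the strain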
Details: growth OD

Measured: normalized growth

CN[C@@H]1[C@@H](O[C@H]2O[C@H](CO)[C@@H](N)[C@H](O)[C@H]2O)O[C@H]2C[C@@H](N)[C@H](O[C@H]3[C@H](O)[C@@H](O)[C@H](N)C[C@@H]3N)O[C@@H]2[C@@H]1O
inactive: S. cerevisiae deletion strains, locus YKL009W, strain mrt4, stronger effect = lower value 0.996 | S. cerevisiae deletion strains, locus YKL068W, stronger effect = lower value 1.01 | S. cerevisiae deletion strains, locus YKL085W, strain MDH1 (second series), stronger effect = lower value 0.982 | S. cerevisiae deletion strains, locus YKL085W, strain MDH1, stronger effect = lower value 0.982 | S. cerevisiae deletion strains, locus YKL160W, strain elf1, stronger effect = lower value 1.01 | S. cerevisiae deletion strains, locus YKL190W, strain CNB1, stronger effect = lower value 1 | S. cerevisiae deletion strains, locus YKR001C, strain vps1, stronger effect = lower value 0.989 | S. cerevisiae deletion strains, locus YKR026C, strain gcn3, stronger effect = lower value 1 | S. cerevisiae deletion strains, locus YKR091W, strain srl3, stronger effect = lower value 1 | S. cerevisiae deletion strains, locus YLL001W, strain dnm1, stronger effect = lower value 1.02 | S. cerevisiae deletion strains, locus YLL026W, stronger effect = lower value 1.01 | S. cerevisiae deletion strains, locus YLL041C, strain sdh2, stronger effect = lower value 0.997 | S. cerevisiae deletion strains, locus YLR027C, strain aat2, stronger effect = lower value 1.01 | S. cerevisiae deletion strains, locus YLR039C, strain RIC1, stronger effect = lower value 1.07 | S. cerevisiae deletion strains, locus YLR058C, strain SHM2, stronger effect = lower value 1.01 | S. cerevisiae deletion strains, locus YLR102C, strain apc9, stronger effect = lower value 1.01 | S. cerevisiae deletion strains, locus YLR113W, strain HOG1, stronger effect = lower value 0.939 | S. cerevisiae deletion strains, locus YLR221C, strain rsa3, stronger effect = lower value 1 | S. cerevisiae deletion strains, locus YLR258W, strain gsy2, stronger effect = lower value 1 | S. cerevisiae deletion strains, locus YLR262C, strain YPT6 (second series), stronger effect = lower value 1 | S. cerevisiae deletion strains, locus YLR262C, strain YPT6, stronger effect = lower value 1.05 | S. cerevisiae deletion strains, locus YLR268W, strain sec22, stronger effect = lower value 0.981 | S. cerevisiae deletion strains, locus YLR320W, strain mms22, stronger effect = lower value 0.991 | S. cerevisiae deletion strains, locus YLR330W, strain CHS5, stronger effect = lower value 1.01 | S. cerevisiae deletion strains, locus YLR342W, strain FKS1 (second series), stronger effect = lower value 1.07 | S. cerevisiae deletion strains, locus YLR342W, strain FKS1, stronger effect = lower value 1.02 | S. cerevisiae deletion strains, locus YLR357W, strain rsc2, stronger effect = lower value 0.996 | S. cerevisiae deletion strains, locus YLR370C, strain arc18, stronger effect = lower value 1.01 | S. cerevisiae deletion strains, locus YLR371W, strain rom2, stronger effect = lower value 1.01 | S. cerevisiae deletion strains, locus YLR384C, strain iki3, stronger effect = lower value 1 | S. cerevisiae deletion strains, locus YLR418C, strain cdc73, stronger effect = lower value 0.99 | S. cerevisiae deletion strains, locus YML016C, strain PPZ1, stronger effect = lower value 1 | S. cerevisiae deletion strains, locus YML032C, strain rad52, stronger effect = lower value 1.01 | S. cerevisiae deletion strains, locus YML120C, strain ndi1, stronger effect = lower value 1 | S. cerevisiae deletion strains, locus YML124C, strain tub3, stronger effect = lower value 0.995 | S. cerevisiae deletion strains, locus YMR058W, strain fet3, stronger effect = lower value 1.02 | S. cerevisiae deletion strains, locus YMR078C, strain ctf18, stronger effect = lower value 1.02 | S. cerevisiae deletion strains, locus YMR125W, strain sto1, stronger effect = lower value 0.988 | S. cerevisiae deletion strains, locus YMR129W, stronger effect = lower value 0.986 | S. cerevisiae deletion strains, locus YMR205C, strain PFK2, stronger effect = lower value 1.02 | S. cerevisiae deletion strains, locus YMR223W, strain ubp8, stronger effect = lower value 0.913 | S. cerevisiae deletion strains, locus YMR231W, strain pep5, stronger effect = lower value 1.01 | S. cerevisiae deletion strains, locus YMR263W, strain SAP30, stronger effect = lower value 0.991 | S. cerevisiae deletion strains, locus YMR307W, strain GAS1, stronger effect = lower value 1.03 | S. cerevisiae deletion strains, locus YNL067W, strain RPL9B, stronger effect = lower value 0.988 | S. cerevisiae deletion strains, locus YNL071W, strain lat1, stronger effect = lower value 0.995 | S. cerevisiae deletion strains, locus YNL128W, strain TEP1, stronger effect = lower value 1.03 | S. cerevisiae deletion strains, locus YNL153C, strain GIM3, stronger effect = lower value 0.98 | S. cerevisiae deletion strains, locus YNL183C, strain NPR1, stronger effect = lower value 0.916 | S. cerevisiae deletion strains, locus YNL209W, strain ssb2, stronger effect = lower value 0.996 | S. cerevisiae deletion strains, locus YNL233W, strain BNI4, stronger effect = lower value 1 | S. cerevisiae deletion strains, locus YNL248C, strain rpa49, stronger effect = lower value 0.999 | S. cerevisiae deletion strains, locus YNL250W, strain rad50, stronger effect = lower value 1.01 | S. cerevisiae deletion strains, locus YNL271C, strain bni1, stronger effect = lower value 0.997 | S. cerevisiae deletion strains, locus YNL298W, strain CLA4, stronger effect = lower value 1.01 | S. cerevisiae deletion strains, locus YNL307C, strain MCK1, stronger effect = lower value 1.02 | S. cerevisiae deletion strains, locus YNL322C, strain KRE1 (second series), stronger effect = lower value 1 | S. cerevisiae deletion strains, locus YNL322C, strain KRE1, stronger effect = lower value 1.01 | S. cerevisiae deletion strains, locus YNR049C, strain mso1, stronger effect = lower value 0.999 | S. cerevisiae deletion strains, locus YNR052C, strain pop2, stronger effect = lower value 0.996 | S. cerevisiae deletion strains, locus YOL006C, strain TOP1, stronger effect = lower value 1 | S. cerevisiae deletion strains, locus YOL012C, strain htz1 0.612 | S. cerevisiae deletion strains, locus YOL147C, strain pex11, stronger effect = lower value 1 | S. cerevisiae deletion strains, locus YOR001W, strain rrp6, stronger effect = lower value 1 | S. cerevisiae deletion strains, locus YOR061W, strain CKA2, stronger effect = lower value 1.01 | S. cerevisiae deletion strains, locus YOR069W, strain VPS5, stronger effect = lower value 1 | S. cerevisiae deletion strains, locus YOR070C, strain gyp1, stronger effect = lower value 1 | S. cerevisiae deletion strains, locus YOR080W, strain dia2, stronger effect = lower value 1.01 | S. cerevisiae deletion strains, locus YOR083W, strain WHI5, stronger effect = lower value 1.01 | S. cerevisiae deletion strains, locus YOR106W, strain vam3, stronger effect = lower value 1.01 | S. cerevisiae deletion strains, locus YOR136W, strain idh2, stronger effect = lower value 1.01 | S. cerevisiae deletion strains, locus YOR144C, strain elg1, stronger effect = lower value 1 | S. cerevisiae deletion strains, locus YOR184W, strain ser1, stronger effect = lower value 1.03 | S. cerevisiae deletion strains, locus YOR231W, strain MKK1, stronger effect = lower value 0.951 | S. cerevisiae deletion strains, locus YOR265W, strain rbl2, stronger effect = lower value 1.01 | S. cerevisiae deletion strains, locus YOR270C, strain vph1, stronger effect = lower value 1.2 | S. cerevisiae deletion strains, locus YOR290C, strain snf2, stronger effect = lower value 0.991 | S. cerevisiae deletion strains, locus YOR316C, strain cot1, stronger effect = lower value 1.01 | S. cerevisiae deletion strains, locus YPL051W, strain arl3, stronger effect = lower value 1.02 | S. cerevisiae deletion strains, locus YPL055C, strain LGE1, stronger effect = lower value 0.984 | S. cerevisiae deletion strains, locus YPL078C, strain atp4, stronger effect = lower value 1.03 | S. cerevisiae deletion strains, locus YPL106C, strain sse1, stronger effect = lower value 0.975 | S. cerevisiae deletion strains, locus YPL240C, strain hsp82, stronger effect = lower value 0.995 | S. cerevisiae deletion strains, locus YPL241C, strain CIN2, stronger effect = lower value 1 | S. cerevisiae deletion strains, locus YPL256C, strain CLN2, stronger effect = lower value 1.02 | S. cerevisiae deletion strains, locus YPR119W, strain clb2, stronger effect = lower value 1.01 | S. cerevisiae deletion strains, locus YPR141C, strain kar3, stronger effect = lower value 1 | S. cerevisiae deletion strains, locus YPR163C, strain tif3, stronger effect = lower value 1 | S. cerevisiae deletion strains, locus YPR167C, strain met16, stronger effect = lower value 0.991 | S. cerevisiae deletion strains, strain wtn01, stronger effect = lower value 0.988 | S. cerevisiae strains, strain wild type, stronger effect = lower value 1.02
